The inhibition is the drop in the measured response relative to a control, in per cent.

Experimental findings from ChEMBL document CHEMBL1961873, “Compounds: GSK PKIS; Assays: Nanosyn kinase panel” (2012) are described below.

The target of test [1] is MAP/microtubule affinity-regulating kinase 3 (Homo sapiens) (UniProt P27448). The settings on record: at 1 µM.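 Also: reported values are averaged percent inhibition of MARK3.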
The target in test [2] is T1, MAP/microtubule affinity-regulating kinase 4 (Homo sapiens) (UniProt Q96L34).
T1 sequence (whole entry): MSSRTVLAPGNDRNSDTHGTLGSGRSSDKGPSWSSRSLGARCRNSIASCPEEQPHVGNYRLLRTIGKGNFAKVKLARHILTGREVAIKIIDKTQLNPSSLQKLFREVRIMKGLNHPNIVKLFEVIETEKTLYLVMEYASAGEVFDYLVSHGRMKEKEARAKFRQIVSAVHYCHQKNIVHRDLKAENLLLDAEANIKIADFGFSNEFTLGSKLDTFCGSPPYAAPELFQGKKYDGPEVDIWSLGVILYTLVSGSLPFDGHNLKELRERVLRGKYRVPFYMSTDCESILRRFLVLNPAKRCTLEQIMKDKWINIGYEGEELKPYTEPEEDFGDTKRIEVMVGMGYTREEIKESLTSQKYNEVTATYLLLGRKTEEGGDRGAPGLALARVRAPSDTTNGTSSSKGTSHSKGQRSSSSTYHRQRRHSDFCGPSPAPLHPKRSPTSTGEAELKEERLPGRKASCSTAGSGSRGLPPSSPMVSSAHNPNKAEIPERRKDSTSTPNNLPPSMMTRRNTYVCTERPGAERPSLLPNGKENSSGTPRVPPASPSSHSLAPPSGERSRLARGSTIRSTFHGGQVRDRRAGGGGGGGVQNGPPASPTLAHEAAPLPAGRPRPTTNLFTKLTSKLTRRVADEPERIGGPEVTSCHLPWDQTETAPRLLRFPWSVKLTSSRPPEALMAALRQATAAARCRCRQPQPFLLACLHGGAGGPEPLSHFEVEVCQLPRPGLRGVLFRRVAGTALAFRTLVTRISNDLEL
The settings on record: at 0.1 µM.

Test [3] deals with T1, MAP/microtubule affinity-regulating kinase 4 (Homo sapiens). To be noted: at 1 µM.
Test [4] concerns the target Maternal embryonic leucine zipper kinase (Homo sapiens) (UniProt Q14680). The settings on record: at 0.1 µM.
For test [5] the target is unchanged. To be noted: at 1 µM.
Test [6] addresses MAP kinase-interacting serine/threonine-protein kinase 1 (Homo sapiens) (UniProt Q9BUB5). To be noted: at 0.1 µM.
For test [7] the target is unchanged. To be noted: at 1 µM.
Test [8] deals with MAP kinase-interacting serine/threonine-protein kinase 2 (Homo sapiens) (UniProt Q9HBH9). To be noted: at 0.1 µM.
MAP kinase-interacting serine/threonine-protein kinase 2 (Homo sapiens), sequence (Q9HBH9 whole entry, looked up): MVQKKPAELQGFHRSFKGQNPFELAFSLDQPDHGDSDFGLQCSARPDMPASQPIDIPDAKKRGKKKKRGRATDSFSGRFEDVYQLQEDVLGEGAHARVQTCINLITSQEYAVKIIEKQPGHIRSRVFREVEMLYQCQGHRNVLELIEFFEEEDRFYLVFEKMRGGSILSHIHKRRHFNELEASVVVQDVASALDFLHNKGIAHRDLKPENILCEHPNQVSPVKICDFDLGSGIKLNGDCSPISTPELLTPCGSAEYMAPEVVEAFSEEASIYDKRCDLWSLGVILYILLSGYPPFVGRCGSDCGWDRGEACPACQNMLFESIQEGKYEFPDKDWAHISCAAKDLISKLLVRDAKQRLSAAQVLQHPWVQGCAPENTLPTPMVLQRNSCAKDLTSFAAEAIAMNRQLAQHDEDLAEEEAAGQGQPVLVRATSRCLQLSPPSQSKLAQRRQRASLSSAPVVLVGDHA
For test [9] the target is unchanged. To be noted: at 1 µM.
Test [10] addresses Serine/threonine-protein kinase MARK2 (Homo sapiens) (UniProt Q7KZI7). To be noted: at 0.1 µM.

MAP/microtubule affinity-regulating kinase 3 (Homo sapiens), sequence (P27448 whole entry, looked up): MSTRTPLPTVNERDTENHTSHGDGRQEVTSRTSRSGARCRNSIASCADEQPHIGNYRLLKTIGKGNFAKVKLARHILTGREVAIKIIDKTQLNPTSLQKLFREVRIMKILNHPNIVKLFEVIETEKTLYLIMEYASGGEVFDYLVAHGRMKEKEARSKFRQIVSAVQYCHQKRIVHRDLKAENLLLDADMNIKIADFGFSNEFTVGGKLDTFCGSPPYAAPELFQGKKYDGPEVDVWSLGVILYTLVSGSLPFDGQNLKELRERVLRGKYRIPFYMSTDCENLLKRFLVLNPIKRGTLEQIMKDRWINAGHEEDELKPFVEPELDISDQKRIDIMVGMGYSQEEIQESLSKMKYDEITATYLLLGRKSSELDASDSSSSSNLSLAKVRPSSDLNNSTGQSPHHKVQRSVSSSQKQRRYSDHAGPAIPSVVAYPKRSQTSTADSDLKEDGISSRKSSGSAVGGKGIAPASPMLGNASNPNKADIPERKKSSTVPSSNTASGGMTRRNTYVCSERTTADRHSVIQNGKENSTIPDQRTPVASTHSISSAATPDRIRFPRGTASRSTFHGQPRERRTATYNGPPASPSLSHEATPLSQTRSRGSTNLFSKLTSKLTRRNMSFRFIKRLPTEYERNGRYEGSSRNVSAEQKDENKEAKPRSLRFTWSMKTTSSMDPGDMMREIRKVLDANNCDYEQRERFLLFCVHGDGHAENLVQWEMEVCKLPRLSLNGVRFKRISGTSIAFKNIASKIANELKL
Maternal embryonic leucine zipper kinase (Homo sapiens), sequence (Q14680 whole entry, looked up): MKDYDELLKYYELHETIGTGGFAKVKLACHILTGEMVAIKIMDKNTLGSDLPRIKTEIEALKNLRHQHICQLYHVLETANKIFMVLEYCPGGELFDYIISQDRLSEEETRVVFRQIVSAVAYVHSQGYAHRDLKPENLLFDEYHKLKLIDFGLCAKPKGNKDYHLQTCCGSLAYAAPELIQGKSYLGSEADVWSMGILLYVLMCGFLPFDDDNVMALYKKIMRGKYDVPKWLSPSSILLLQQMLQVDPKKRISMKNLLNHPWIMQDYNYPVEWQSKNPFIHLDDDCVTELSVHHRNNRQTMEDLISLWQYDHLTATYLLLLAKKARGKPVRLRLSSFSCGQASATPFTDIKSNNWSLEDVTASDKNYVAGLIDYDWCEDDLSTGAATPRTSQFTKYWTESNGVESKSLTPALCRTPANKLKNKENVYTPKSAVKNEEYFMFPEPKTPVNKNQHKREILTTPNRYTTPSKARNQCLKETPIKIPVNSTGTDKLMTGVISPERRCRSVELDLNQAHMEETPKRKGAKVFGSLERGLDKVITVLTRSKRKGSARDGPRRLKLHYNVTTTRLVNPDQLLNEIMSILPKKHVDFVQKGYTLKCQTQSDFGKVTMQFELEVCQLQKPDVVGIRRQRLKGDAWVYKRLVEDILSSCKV
MAP kinase-interacting serine/threonine-protein kinase 1 (Homo sapiens), sequence (Q9BUB5 whole entry, looked up): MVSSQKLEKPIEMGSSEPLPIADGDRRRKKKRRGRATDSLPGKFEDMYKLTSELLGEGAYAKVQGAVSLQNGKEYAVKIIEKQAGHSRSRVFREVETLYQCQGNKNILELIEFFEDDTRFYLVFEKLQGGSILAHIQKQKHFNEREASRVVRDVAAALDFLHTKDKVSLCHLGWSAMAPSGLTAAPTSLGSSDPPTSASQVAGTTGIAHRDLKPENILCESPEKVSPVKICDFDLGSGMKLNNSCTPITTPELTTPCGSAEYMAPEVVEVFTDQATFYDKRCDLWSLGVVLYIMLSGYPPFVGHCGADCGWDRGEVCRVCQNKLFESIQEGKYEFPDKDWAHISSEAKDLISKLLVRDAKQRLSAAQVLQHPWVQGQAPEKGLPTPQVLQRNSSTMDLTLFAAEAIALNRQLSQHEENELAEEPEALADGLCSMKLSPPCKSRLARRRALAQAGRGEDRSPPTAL
Serine/threonine-protein kinase MARK2 (Homo sapiens), sequence (Q7KZI7 whole entry): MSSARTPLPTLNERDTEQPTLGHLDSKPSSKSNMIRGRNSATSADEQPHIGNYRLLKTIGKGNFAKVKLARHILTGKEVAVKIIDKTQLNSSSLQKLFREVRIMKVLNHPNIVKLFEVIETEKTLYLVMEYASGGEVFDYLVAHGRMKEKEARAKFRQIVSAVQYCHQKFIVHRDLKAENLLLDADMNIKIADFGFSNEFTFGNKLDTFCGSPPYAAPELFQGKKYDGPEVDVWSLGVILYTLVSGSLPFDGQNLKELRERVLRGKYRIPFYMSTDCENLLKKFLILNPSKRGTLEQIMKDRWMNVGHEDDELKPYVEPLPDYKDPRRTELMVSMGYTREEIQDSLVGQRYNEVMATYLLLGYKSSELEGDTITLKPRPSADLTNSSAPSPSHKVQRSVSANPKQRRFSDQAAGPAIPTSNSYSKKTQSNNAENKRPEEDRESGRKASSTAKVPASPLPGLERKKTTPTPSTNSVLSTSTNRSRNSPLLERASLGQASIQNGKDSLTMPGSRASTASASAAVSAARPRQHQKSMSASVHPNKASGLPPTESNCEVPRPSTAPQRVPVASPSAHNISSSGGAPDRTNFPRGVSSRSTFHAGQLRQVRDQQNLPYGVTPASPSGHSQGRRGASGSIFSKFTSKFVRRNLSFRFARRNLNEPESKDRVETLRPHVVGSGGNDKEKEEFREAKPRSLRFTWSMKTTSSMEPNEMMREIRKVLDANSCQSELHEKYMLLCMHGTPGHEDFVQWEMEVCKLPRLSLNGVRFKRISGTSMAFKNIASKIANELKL

Take `FC(F)(F)c1ccc(-c2nn3ncccc3c2-c2ccnc(Nc3ccc4c(c3)OCCO4)n2)cc1`: the inhibition in test [1] was 11.2%; in [2], 4.98%; in test [3], 6.4%; in test [4], -0.41%; in test [5], -0.13%; in test [6], 6.66%. In addition, the inhibition in test [7] was found to be 10.9%; in [8] it was 6.24%; in test [9], 9.7%; in test [10], 6.43%.

As to `O=C1Nc2ccccc2/C1=C/Nc1ccc2[nH]c(=O)[nH]c2c1`, the inhibition in [1] is 27.5%; in test [2], 4.86%; in test [3] it was 27.1%; in test [4], 5.79%; in [5] it was 41.4%; in test [6] it was 5.46%. Further, the inhibition was 14% in [7], 2.62% in test [8], 10.9% in [9] and 3.32% in [10].

For the molecule `CC(C)c1ccc(Nc2nccc(-c3cnn4ncccc34)n2)cc1`, the inhibition in test [1] was determined as 3.95%; in [2] it was 0.24%; in test [3], 2.61%; in test [4], 5.96%; in test [5], 26.3%; in [6], 3.64%. Further, the inhibition in test [7] was 11.8%; in test [8], 2.64%; in [9] it was 15.2%; in test [10], -1.19%.

In the case of `Cc1ccc2c(-c3ccnc(Nc4ccc5c(c4)OCCO5)n3)c(-c3ccc(C(F)(F)F)cc3)nn2n1`, the inhibition in [1] is 5.36%; in [2], 1.96%; in test [3] it was 3.07%; in test [4] it was -1.46%; in test [5] it was 0.19%; in test [6] it was 0.37%. Further, the inhibition is -0.05% in test [7], 0.66% in test [8], 1.73% in test [9] and -0.06% in test [10].

With `N#Cc1cccc(Nc2nccc(-c3cnn4ncccc34)n2)c1`, the inhibition in test [1] was 13.1%; in test [2], 1.74%; in [3], 9.89%; in test [4], 12.5%; in test [5], 55.9%; in test [6] it was 6.09%. Moreover, the inhibition came out at 22.5% in test [7], 5.65% in test [8], 33% in test [9] and 1.3% in test [10].

As to `CC(C)c1ccc2c(c1)NC(=O)/C2=N/Nc1ccc(S(N)(=O)=O)cc1`, the inhibition in [1] was -2.09%; in [2], -0.86%; in [3], 0.13%; in test [4], 0.88%; in [5], 0.52%; in [6] it was 1.43%. Moreover, the inhibition was 2.29% in test [7], 0.22% in [8], 2.57% in test [9] and -1.41% in test [10].

`COC(=O)c1ccc2c(c1)C(=Cc1cc(Br)c(O)c(Br)c1)C(=O)N2`: the inhibition was found to be 3.71% in test [1]; 0.93% in [2]; 5.08% in [3]; 6.21% in test [4]; 22.2% in [5]; 1.07% in test [6]. Also, the inhibition is 5.73% in test [7], 2.35% in [8], 19% in test [9] and 0.84% in test [10].

On to `O=C(Nc1ccc(Oc2ccc3[nH]c(NC(=O)c4ccco4)nc3c2)cc1)Nc1cc(C(F)(F)F)ccc1F`, for which the inhibition was -0.23% in [1]; 0.1% in test [2]; 2.11% in test [3]; 0.54% in test [4]; 8.57% in test [5]; 3.42% in test [6]. The inhibition in [7] was 28.4%; in test [8] it was 2.04%; in [9] it was 37.3%; in test [10], -0.8%.

For `CCCN1CCCC(c2ccc(Nc3nc(Nc4cc(F)ccc4C(N)=O)c4cc[nH]c4n3)c(OC)c2)C1` (stereo not given), the inhibition came to 68.3% in test [1]; 7.3% in [2]; 40.7% in [3]; 24% in test [4]; 75.2% in [5]; 3.82% in test [6]. Besides, the inhibition came out at 5.92% in test [7], 1.87% in test [8], 2.51% in test [9] and 6.68% in test [10].

As to `CN(c1ccc(NC(=O)Nc2ccc(OC(F)(F)F)cc2)cc1)c1ccnc(Nc2cccc(S(N)(=O)=O)c2)n1`, the inhibition in [1] is -0.68%; in [2], 0.65%; in [3], 1.56%; in [4] it was 0.77%; in test [5], -2.07%; in [6], 29.2%. Further, the inhibition in test [7] was 73.3%; in [8] it was 20.5%; in [9] it was 67.3%; in [10], -1.1%.

As for `NC(=O)c1cccc(Nc2nccc(Nc3cccc(F)c3)n2)c1`, the inhibition in test [1] is 2.35%; in test [2], 0.72%; in test [3] it was 3.28%; in test [4], -2.04%; in test [5] it was 2.88%; in test [6], 1.05%. Further, the inhibition in test [7] is 3.91%; in test [8], 0.26%; in test [9] it was 8.7%; in [10], -1.24%.

Take `NS(=O)(=O)c1cccc(-c2cc3ccncc3cc2OCc2ccccc2)c1`: the inhibition is 9.67% in [1]; 2.91% in [2]; 6.29% in test [3]; 4.44% in test [4]; 6.24% in test [5]; 3.03% in [6]. The inhibition in test [7] came to 6.7%; in test [8], 3.83%; in [9] it was 25.1%; in test [10], 3.3%.

For the molecule `Cc1ccc2c(-c3ccnc(Nc4cccc(C(F)(F)F)c4)n3)c(-c3ccccc3)nn2n1`, the inhibition in test [1] worked out at 3.93%; in test [2], 2.61%; in [3], 2.82%; in [4] it was 5.84%; in test [5] it was 10.4%; in [6], 3.3%. Moreover, the inhibition worked out at 4.19% in test [7], 2.04% in test [8], 3.52% in test [9] and 1.89% in [10].

As to `NS(=O)(=O)c1ccc(Nc2cc(-c3cccc(O)c3)n[nH]2)cc1`, the inhibition is 32.5% in test [1]; 3.4% in [2]; 9.85% in [3]; 4.37% in test [4]; 7.45% in [5]; 3.01% in test [6]. Besides, the inhibition in test [7] came out at 7.14%; in test [8] it was 0.45%; in [9], 5.79%; in test [10], 1.86%.

As for `COc1ccc2ncnc(Nc3ccc(OCc4ccccc4)cc3)c2c1`, the inhibition in test [1] is 3.15%; in [2], 0.07%; in test [3], -0.37%; in test [4] it was -0.28%; in test [5], 2.03%; in [6] it was 2.24%. Moreover, the inhibition in test [7] is 7.43%; in [8], 1.39%; in test [9] it was 11.3%; in [10], 0.5%.

For `CS(=O)(=O)CCNCc1nc(-c2ccc3ncnc(Nc4ccc(OCc5cccc(C(F)(F)F)c5)cc4)c3c2)cs1`, the inhibition was 1.92% in test [1]; -0.17% in test [2]; 1.58% in [3]; 0.45% in test [4]; 2.55% in test [5]; 3.67% in test [6]. Besides, the inhibition is 7.54% in [7], 0.84% in [8], 6.94% in [9] and 0.22% in test [10].
